Hits are enriched below; roughly 3.9% of the tested compounds scored in any of these assays.
Autofluor counter = compound fluorescence in toxin protease inhibitor counterscreen. compound autofluorescence counterscreen, microsphere flow cytometry; stronger effect = higher value. fluorescence intensity (no concentration beside the values). actives 3.1% (n = 360,000). AID 624483; in the data active = fluorescence intensity above about 16000; inconclusive = no clear call, values can overlap the other calls
BoNT-A LC inh2 = BoNT A light chain protease inhibition | multiplex microsphere protease substrate cleavage, flow cytometry | inhibition, % at 10 µM | actives 0.17% (n = 360,000) | AID 588499
CCHF vOTU inh = CCHFV vOTU protease inhibition. Pep-AMC fluorescence. inhibition, % at 11.5 µM. actives 0.55% (n = 370,000); in the data active = inhibition above about 30%
SARS 3CLpro inh = SARS-CoV 3CLpro protease inhibition; AID 1706; actives 0.14% (n = 290,000); inhibition, % at 6 µM; P0C6X7; recombinant SARS-CoV 3CLpro, quenched FRET peptide cleavage; in the data active = inhibition above about 12%
Anthrax LF inh2 = inhibitors of Bacillus anthracis lethal factor protease; multiplex microsphere protease cleavage assay, LF; AID 588501; inhibition, % at 10 µM; P15917; actives 0.12% (n = 360,000)
Target sequence (P15917 whole entry, looked up): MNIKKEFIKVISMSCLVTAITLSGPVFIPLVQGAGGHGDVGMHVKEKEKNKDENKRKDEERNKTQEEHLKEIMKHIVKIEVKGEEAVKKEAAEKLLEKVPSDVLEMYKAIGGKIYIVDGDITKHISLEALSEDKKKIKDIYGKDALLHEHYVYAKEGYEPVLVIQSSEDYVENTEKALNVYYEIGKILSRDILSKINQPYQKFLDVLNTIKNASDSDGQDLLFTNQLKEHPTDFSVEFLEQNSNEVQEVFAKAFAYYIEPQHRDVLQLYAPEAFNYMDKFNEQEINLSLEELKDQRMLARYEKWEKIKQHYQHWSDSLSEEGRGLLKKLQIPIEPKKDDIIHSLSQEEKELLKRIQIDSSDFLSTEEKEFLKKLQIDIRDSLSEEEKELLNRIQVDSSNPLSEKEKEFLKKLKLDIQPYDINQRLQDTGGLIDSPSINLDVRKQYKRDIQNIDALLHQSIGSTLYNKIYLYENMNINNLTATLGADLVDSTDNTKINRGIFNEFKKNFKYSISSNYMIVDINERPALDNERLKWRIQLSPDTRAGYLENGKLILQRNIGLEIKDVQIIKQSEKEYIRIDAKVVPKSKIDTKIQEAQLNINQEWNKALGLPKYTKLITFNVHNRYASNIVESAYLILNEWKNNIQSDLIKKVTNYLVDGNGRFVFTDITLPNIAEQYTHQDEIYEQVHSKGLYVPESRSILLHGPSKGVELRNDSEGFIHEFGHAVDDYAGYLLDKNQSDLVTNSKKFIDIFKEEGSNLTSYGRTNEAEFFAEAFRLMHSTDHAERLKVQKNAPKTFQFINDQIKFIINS
BoNT F protease = BoNT F light chain protease inhibition; Multiplex microsphere protease cleavage assay, flow cytometry; inhibition, % at 10 µM; AID 588497; actives 0.22% (n = 360,000); in the data active = inhibition above about 35%, passing the limit was not always enough; inconclusive = no clear call, values can overlap the other calls
Numbers stand for hits; i = inactive; ? = inconclusive; nt = not tested or not shown. Rule as the data show it, unless noted: active = inhibition above about 30%; inconclusive = no clear call, values can overlap the other calls; inactive = below that.

SMILES | Autofluor counter | BoNT-A LC inh2 | CCHF vOTU inh | SARS 3CLpro inh | Anthrax LF inh2 | BoNT F protease
Cc1ccc(C)c(N2CCN(S(=O)(=O)c3csc(C(N)=O)c3)CC2)c1 | i | i | i | i | i | i
CCOC(=O)Cc1csc(NC(=O)NC2(C(F)(F)F)Oc3ccc(Cl)cc3O2)n1 (centres undefined) | i | i | i | i | i | i
Cc1ccc(-n2c(Cc3cccs3)nnc2SCC(=O)Nc2cccc3ccccc23)cc1 | nt | nt | i | nt | nt | nt
Cn1c(NCc2cccs2)nc2ccccc21 | i | i | i | i | i | i
COc1cccc(N2C(=O)CC(=O)NC2=O)c1 | 23335 | i | i | i | i | i
COC(=O)[C@]12C[C@H](CC(=O)N3CCC(c4ccccc4)CC3)C(=O)N(CCC3=CCCCC3)C1=C[C@H](C(C)(C)C)O[C@@H]2C | nt | nt | i | nt | nt | nt
Cc1c(C(=O)Nc2ccc(C(=O)Nc3ccccc3)cc2)cccc1[N+](=O)[O-] | i | i | i | i | i | i
COC(=O)c1ccc(Cn2c(C)c(C(=O)NCc3cccc(C(F)(F)F)c3)sc2=O)o1 | i | i | i | nt | i | i
CCOC(=O)C(=O)N1CCC(C(=O)OC)CC1 | i | i | i | i | i | i
Cc1cccc(Oc2cnn(C(C)(C)C)c(=O)c2Cl)c1 | i | i | i | i | i | i
Cc1c(CCC(=O)O)c(=O)oc2cc(OCc3cccc(Cl)c3)ccc12 | i | i | i | i | i | 39.7
COc1ccc(N2CCN(Cc3nc4ccsc4c(=O)[nH]3)CC2)cc1 | 20654 | i | i | i | i | i
O=C(O)c1ccccc1-c1ccccc1C(=O)NCCCO | 20852 | ? | i | i | i | i
CCCCN(C)C(=O)c1sc(=O)n(Cc2c(C)noc2C)c1C | i | i | i | nt | i | i
CCOC(=O)N1CCN(C(=O)c2cc(COc3c(F)cccc3F)on2)CC1 | i | i | i | i | i | i
c1coc(-c2nc3ccccc3nc2-c2ccco2)c1 | i | i | 51.5 | i | i | i
CCNC(=O)CC1C(=O)N(c2ccc(F)cc2)C(=O)N1CCc1ccc(OC)cc1 (centres undefined) | 20994 | i | i | i | i | i
COc1ccccc1N1CCN(C(=O)CSc2ncccc2-c2nc3ccccc3[nH]2)CC1 | 21668 | i | i | i | i | i
CCOc1ccc2nc(N3CCCCCC3)sc2c1 | 16527 | i | nt | i | i | i
CCCCCn1c(N)c(-c2nc3ccccc3s2)c2c([N+](=O)[O-])nn(CC)c(=O)c21 | 17846 | i | i | i | i | i
CCN1C(=O)C(CC(=O)N2CCN(C(c3ccccc3)c3ccccc3)CC2)N(CC)C1=O (centres undefined) | 16806 | i | i | i | i | i
CN(Cc1ccccc1)C(=O)c1nc[nH]c1C(=O)N1CCc2ccccc2C1 | i | i | i | nt | i | i
O=C(O)c1cc(N/N=C/c2ccc3c(c2)OCCO3)ccc1Cl | i | i | i | i | i | 38
Oc1ccc(C(=S)N2CCCCC2)cc1Cl | 24104 | i | i | i | i | i
COC(=O)C1=C(C)NC(C)=C(C(=O)OC)C1c1cn(-c2ccccc2)nc1-c1ccco1 | 16749 | i | i | i | i | i
SMILES | Autofluor counter | BoNT-A LC inh2 | CCHF vOTU inh | SARS 3CLpro inh | Anthrax LF inh2 | BoNT F protease
Cc1nnc(SCc2cccc(CSc3nnc(C)s3)c2)s1 | i | i | i | i | i | i
Cc1ccc(-c2cc(C(=O)NCc3ccco3)no2)cc1 | i | ? | i | i | i | i
Cc1nc2ncnn2c(N2CCN(c3cccc(C(F)(F)F)c3)CC2)c1C | 22031 | i | i | i | i | i
CC(C)Cc1nc2oc3c(NCc4cccnc4)ncnc3c2c2c1CCC2 | i | i | i | i | i | i
Cc1nn(Cc2c(F)c(F)c(F)c(F)c2F)c(C)c1NC(=O)c1cccc(COc2ccccc2Cl)c1 | 20980 | i | i | i | i | i
CCCCSc1nnc(-c2ccc(NC(=O)CCc3ccccc3)cc2)n1C | 20381 | i | i | i | i | i
CCCCCCCCN1C(=O)[C@@H](CC(=O)NCc2cccc3ccccc23)C[C@@]2(C(=O)OC)C1=C[C@H](C(C)C)O[C@@H]2C1CC1 | nt | nt | i | nt | nt | nt
Cn1c(SCc2cccc(Br)c2)nnc1-c1ccncc1 | i | i | i | i | i | i
CCC1(C)NC(=O)N(CC(=O)NCC(=O)Nc2c(C)cc(C)cc2C)C1=O (centres undefined) | i | i | i | nt | i | i
CCOC(=O)Cc1csc(NC(=O)c2ccc(S(=O)(=O)N3CCCCC3)cc2)n1 | 22414 | ? | i | i | i | i
CC(O)(c1cccc(F)c1)c1nc(-c2ccc(S(C)(=O)=O)cc2)cs1 (centres undefined) | i | i | i | nt | i | i
c1ccc(-c2nn[nH]n2)cc1 | i | ? | i | i | i | ?
c1ccc(CNc2ncnc3c2oc2ccccc23)nc1 | 22122 | ? | i | i | i | i
Clc1ccc(-c2nc(/C=N/N3CCOCC3)c3ccccn23)cc1 | i | i | nt | i | i | i
O=C(CCSCCc1ccccn1)Nc1ccc(Cc2ccncc2)cc1 | i | i | i | i | i | i
COc1ccccc1C(=O)N1CCC(C(=O)c2ccc(F)cc2)CC1 | 19021 | i | i | i | i | i
CCOC(=O)Cn1nc(C)n(-c2ccc(F)cc2)c1=O | i | i | i | i | i | i
Cc1cc(N2CCN(C)CC2)nc2ccc(NC(=O)CCC(=O)NCCC3=CCCCC3)cc12 | 21266 | i | i | i | i | i
COc1cc2[nH]cc(C(=O)NCc3cccs3)c(=O)c2cc1OC | 17586 | i | i | i | i | i
O=C(CN1C(=O)S/C(=C\c2cccs2)C1=O)Nc1ccc(C(=O)O)c(O)c1 | i | i | i | 14 | i | i
COc1ccc(CCNC2CC(=O)N(C)C2=O)cc1OC (centres undefined) | 24224 | i | i | i | i | i
O=C(Nc1nc2ccccc2s1)c1ccccc1 | i | i | i | i | i | i
Cc1ccc(CSc2nnc(C(F)(F)F)n2Cc2ccc(F)cc2)cc1 | i | i | nt | i | i | i
CCSc1nnc(-c2ccncc2)n1Cc1ccccc1 | 16561 | ? | i | i | i | i
COc1cc(OC)c(OC)cc1CNC(C)C(O)c1ccccc1 (centres undefined) | 17763 | i | i | i | i | i
Cc1c(OCC(=O)OC(C)C)ccc2c3c(c(=O)oc12)CCC3 | i | i | i | i | i | i
O=C(Nc1nc2ncccn2c1-c1ccc(F)cc1)C1CC1 | nt | nt | i | nt | nt | nt
CC(C)Sc1nc(C(F)(F)F)cc(=O)n1-c1ccccc1 | 20162 | ? | i | i | i | i
